# Experimental data: publication PMC10726135, “HNF4α isoforms regulate the circadian balance between carbohydrate and lipid metabolism in the liver”
# The full ranking holds about 18,000 sequences; the median of “log2 normalized intensity” is about 0.36, and the highest 2% start at about 7.3. The full list was thinned out, with the highest values kept by preference.
# Molecular target: T1, HNF4alpha8 (COS-7 nuclear extract) (Homo sapiens, UniProt P41235-5 1-452)
# T1 sequence: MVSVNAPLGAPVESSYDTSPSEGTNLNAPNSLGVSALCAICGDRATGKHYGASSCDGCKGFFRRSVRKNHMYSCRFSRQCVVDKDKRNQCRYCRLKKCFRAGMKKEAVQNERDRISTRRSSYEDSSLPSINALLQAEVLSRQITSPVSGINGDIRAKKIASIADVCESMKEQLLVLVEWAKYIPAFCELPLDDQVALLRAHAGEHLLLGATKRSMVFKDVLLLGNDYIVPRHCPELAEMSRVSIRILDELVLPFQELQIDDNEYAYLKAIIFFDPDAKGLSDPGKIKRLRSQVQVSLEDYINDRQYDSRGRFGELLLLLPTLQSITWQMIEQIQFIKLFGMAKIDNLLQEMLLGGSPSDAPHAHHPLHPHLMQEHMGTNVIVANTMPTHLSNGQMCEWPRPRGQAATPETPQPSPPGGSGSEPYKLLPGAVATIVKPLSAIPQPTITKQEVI
# Experiment: protein-binding microarray; COS-7 nuclear extract on double-stranded Agilent 4x180k PBM; binding buffer, salt, pH and temperature not given in the material; high values mean tight binding
# Details: chain copies: 2; label: 3' end of strand 1 on the slide; dsDNA, one strand shown
# Method in brief: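 A human HNF4α isoform was expressed in COS-7 cells by transient CaPO4 transfection, and nuclear extracts were prepared. These were applied to a custom Agilent SurePrint G3 4x180k array carrying ~44,000 test sequences in quadruplicate as double-stranded ~60-nt oligonucleotides, and an Agilent G2565CA scanner imaged bound HNF4α at 2-µm resolution. The background-corrected, normalized gProcessedSignal from Agilent software was used as the binding signal.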
row,Sequence,binding signal
1,CCTTGGATCTCCTGCACCTGAACTTTGCTCGCCTAGGGAGATTAGAGTATCGGTCGA,6.94 log2 normalized intensity
2,CCCCTTCTTAACATCAGAAGTTGGACTTTGGCCTAGGGAGATTAGAGTATCGGTCGA,8.31 log2 normalized intensity
3,GATCAAGAGGAAGATCTTTTTGATGACTTTGCCTAGGGAGATTAGAGTATCGGTCGA,0.895 log2 normalized intensity
4,CTGCTTGATAGCCATCTGGTGGACTTTGCTGCCTAGGGAGATTAGAGTATCGGTCGA,6.09 log2 normalized intensity
5,CACCTCTGCTTATCTCAACTGATTTACCTCGCCTAGGGAGATTAGAGTATCGGTCGA,0.918 log2 normalized intensity
6,GTTATCTATGGAACATGGACTTTGAACCTCGCCTAGGGAGATTAGAGTATCGGTCGA,10.9 log2 normalized intensity
7,GACCATCACCACTTCAAGCTTGGTATGCTTGCCTAGGGAGATTAGAGTATCGGTCGA,-0.696 log2 normalized intensity
8,ACTTTGACCTTGTTTTCAATGACTACCTGTGCCTAGGGAGATTAGAGTATCGGTCGA,2.13 log2 normalized intensity
9,CTGCTGCCCAAAGGTCACCTCTTCAGATAGGCCTAGGGAGATTAGAGTATCGGTCGA,3.89 log2 normalized intensity
10,ATGCCCCATGGTAAGAACTACAGTTGACCTGCCTAGGGAGATTAGAGTATCGGTCGA,4.71 log2 normalized intensity
11,CGCTCCCCGACCTCCTGCTGCAGCTCTGGGGCCTAGGGAGATTAGAGTATCGGTCGA,-0.577 log2 normalized intensity
12,CTCCAACTGCTCCTCTTCAACTGATTCTTGGCCTAGGGAGATTAGAGTATCGGTCGA,-0.845 log2 normalized intensity
13,GGACTTCTCTGCCCTCTTCCCTCTACCTCTGCCTAGGGAGATTAGAGTATCGGTCGA,1.97 log2 normalized intensity
14,TCCGCTTGCCTGAGGGTCATGACTAAAGCAGCCTAGGGAGATTAGAGTATCGGTCGA,1.13 log2 normalized intensity
15,GCAAGCTTGACCTTTGATCCAGGCTCAGTGGCCTAGGGAGATTAGAGTATCGGTCGA,8.22 log2 normalized intensity
16,ATGGTGACCATGTGATGTGAAGAGTGTGGAGCCTAGGGAGATTAGAGTATCGGTCGA,1.31 log2 normalized intensity
17,ATATCCTGACTGCTGACCTTTAAGCCTATAGCCTAGGGAGATTAGAGTATCGGTCGA,4.7 log2 normalized intensity
18,GAGCTCAGTCACAGCAGTGGACTTTGACCTGCCTAGGGAGATTAGAGTATCGGTCGA,11.7 log2 normalized intensity
19,AGTAGGCACTATTATCCCCCTATCCCAAGAGCCTAGGGAGATTAGAGTATCGGTCGA,4.72 log2 normalized intensity

row,Sequence,binding signal
1,ATCTCACACAGTACTTTGTACATGGGAATAGCCTAGGGAGATTAGAGTATCGGTCGA,1.8 log2 normalized intensity
2,AAGACCCAAGGCGTATGAAGCTTTGACCCTGCCTAGGGAGATTAGAGTATCGGTCGA,5.29 log2 normalized intensity
3,GTCAAACAAAAGAAAATGTGCCCTTTGGACGCCTAGGGAGATTAGAGTATCGGTCGA,7.26 log2 normalized intensity
4,AGGGATTCCTGAAGATCGCAGACTTTGGACGCCTAGGGAGATTAGAGTATCGGTCGA,6.44 log2 normalized intensity
5,TGGGCCCACAGATGATCAAAGGTCAGTCTTGCCTAGGGAGATTAGAGTATCGGTCGA,7.25 log2 normalized intensity
6,GTGACCTTTGACCTCAGAGAGCCGGAAACTGCCTAGGGAGATTAGAGTATCGGTCGA,8.02 log2 normalized intensity
7,CACAAATTGGAGAGCATCTTGGACTTGGGAGCCTAGGGAGATTAGAGTATCGGTCGA,3.16 log2 normalized intensity
8,ATTGCCGACCTCATGAGTAGAGAGCAATCAGCCTAGGGAGATTAGAGTATCGGTCGA,-0.943 log2 normalized intensity
9,TTAGCTATTTGACCTTCGGCCTCAATTATAGCCTAGGGAGATTAGAGTATCGGTCGA,7.29 log2 normalized intensity
10,AATACTTGCCTAAGGTCAATGTCCTTTTTCGCCTAGGGAGATTAGAGTATCGGTCGA,4.53 log2 normalized intensity
11,GTAGTGGGGAGGGCATGGACTTTGGAATTAGCCTAGGGAGATTAGAGTATCGGTCGA,8.06 log2 normalized intensity
12,CTAAGCAGCGAAGCTGTGTCAGGCATTGTAGCCTAGGGAGATTAGAGTATCGGTCGA,-0.633 log2 normalized intensity
13,GCTAAGAGACAGCTCCACAGCTGGACTTTGGCCTAGGGAGATTAGAGTATCGGTCGA,5.9 log2 normalized intensity
14,CAGTGGACTTTGTCCTTCATCTATCTCCTTGCCTAGGGAGATTAGAGTATCGGTCGA,5.95 log2 normalized intensity
15,TCTCTGGGTCAAAGGTCATCGCACCGGCAGGCCTAGGGAGATTAGAGTATCGGTCGA,7.54 log2 normalized intensity
16,TACTCATGTGGTCCTAAGACTAACCTTTGAGCCTAGGGAGATTAGAGTATCGGTCGA,7.11 log2 normalized intensity
17,ACTTTGGACCTTTGTGTGTGTGTGTGTGTGGCCTAGGGAGATTAGAGTATCGGTCGA,3.49 log2 normalized intensity
18,TTCCCCAGTGAGGATGTGTGCTCGAGGTGGGCCTAGGGAGATTAGAGTATCGGTCGA,1.11 log2 normalized intensity
19,CAAATGAATAATCCCCTCCTGGACTTTGGTGCCTAGGGAGATTAGAGTATCGGTCGA,5.55 log2 normalized intensity

row,Sequence,binding signal
1,CCTTTGGTGCCTCTTTTTTCTTGTTGACTTGCCTAGGGAGATTAGAGTATCGGTCGA,1.91 log2 normalized intensity
2,CTACTACTTGACCTTTGAAACATATCCAGAGCCTAGGGAGATTAGAGTATCGGTCGA,6.31 log2 normalized intensity
3,GTGAACTTTGCCCTCTCTTTCTGGAACCTAGCCTAGGGAGATTAGAGTATCGGTCGA,5.67 log2 normalized intensity
4,GTCCCTGGCCCCGGGGCGGGGGCGGGCTGGGCCTAGGGAGATTAGAGTATCGGTCGA,-0.21 log2 normalized intensity
5,ACAACCAGGGAGATGTGAGCGACCTTTGCAGCCTAGGGAGATTAGAGTATCGGTCGA,4.55 log2 normalized intensity
6,GGTTCTTCCACGACTCCCCCGCTCACCCCTGCCTAGGGAGATTAGAGTATCGGTCGA,5.08 log2 normalized intensity
7,TTACTGGACTTGATCCATTCTACCCCTGTGGCCTAGGGAGATTAGAGTATCGGTCGA,2.82 log2 normalized intensity
8,GTGGAATTTGTGCTTATTTCCCATCAAGGAGCCTAGGGAGATTAGAGTATCGGTCGA,0.292 log2 normalized intensity
9,AAGATCTGTGAAAGAAAAGTACTTTAGTGTGCCTAGGGAGATTAGAGTATCGGTCGA,0.992 log2 normalized intensity
10,CCTTGGGTCTGTAATCTCACAACTCAGAAGGCCTAGGGAGATTAGAGTATCGGTCGA,-0.129 log2 normalized intensity
11,ACTGCCCGCTGGCCTCCCCATCCTCATGACGCCTAGGGAGATTAGAGTATCGGTCGA,2.93 log2 normalized intensity
12,GCAGCTCTTTACAAAGCCCATGCTGGACCCGCCTAGGGAGATTAGAGTATCGGTCGA,4.69 log2 normalized intensity
13,CTGCCTTTCCCAGATGGATTGATAGACTTAGCCTAGGGAGATTAGAGTATCGGTCGA,0.78 log2 normalized intensity
14,AATGTCTGGAAGTTCTTCCTTAAGTCTAACGCCTAGGGAGATTAGAGTATCGGTCGA,0.865 log2 normalized intensity
15,TTCAGCCGCTTTGAGGTCAATGGTAGAAAAGCCTAGGGAGATTAGAGTATCGGTCGA,1.85 log2 normalized intensity
16,CCTTTGACCTTCGGCTTCCCCAGAGAAAGAGCCTAGGGAGATTAGAGTATCGGTCGA,3.38 log2 normalized intensity
17,GGAAAGAACAGGTCAAAGGTCAGTTTCTTTGCCTAGGGAGATTAGAGTATCGGTCGA,7.69 log2 normalized intensity
18,CCTTGCCACCCACACTGCAGCAAAACTTTAGCCTAGGGAGATTAGAGTATCGGTCGA,-0.731 log2 normalized intensity
